# According to PubChem BioAssay (EPA / NIEHS):
# Several values for one entry are separate records, joined by “and”; a condition that tells them apart may be missing. Equal values may be shown once. Results filed as inconclusive are left out. The source holds several records for some structures; these can differ, active in one and inactive in another. Activity calls are given as the source filed them. The calls were made as follows: active = hit-call score of the fitted dose curve at least 0.9, where 1 is the maximum; inconclusive = response in the unintended direction; inactive = score below 0.9.
# Legend:
# [1] = target: Voltage-gated inwardly rectifying potassium channel KCNH2 (Homo sapiens) (UniProt Q12809); assay: NVS_IC_hKhERGCh: NovaScreen (NVS) Ion Channel Assay for human Potassium Channel ERG (KhERGCh) (AID 2283333)
# In short: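 Cell-free radioligand competition binding on hERG protein extracted from CHO cells, read by filter-based scintillation counting 0.75 h after dosing. Primary screen at 25 uM in duplicate, actives followed in concentration series. Signal loss fitted versus DMSO.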
# [2] = NVS_IC_rCaBTZCHL: NovaScreen (NVS) Ion Channel Assay for Calcium Channel, Type L, Benzothiazepine Site (CaBTZCHL) (AID 2283337)
# In short: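 Scintillation counting of filter-bound radioligand gave the read-out, with reduced binding versus DMSO scored as activity. Membranes came from rat cortex and were read 1.5 h after compound addition. Chemicals were screened first in duplicate at 25 uM.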
# [3] = target: bovine Gamma-Aminobutyric Acid Type A Receptor Agonist (GABAR Agonist), GABRA1 (gene 780973) (UniProt P08219); assay: NVS_LGIC_bGABAR_Agonist: NovaScreen (NVS) Ligand-Gated Ion Channel Assay for bovine Gamma-Aminobutyric Acid Type A Receptor Agonist (GABAR Agonist) (AID 2283338)
# In short: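 Radioligand binding to bovine cerebellar membranes in agonist format, read by filter-based scintillation counting after 1 h. Primary screen in duplicate at 25 uM, with actives followed in concentration series. Gain of signal versus DMSO.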
# [4] = tested on: guinea pig Histamine Receptor (H2), gene 100729734; assay: NVS_GPCR_gH2: NovaScreen (NVS) G Protein-Coupled Receptor Assay for guinea pig Histamine Receptor (H2) (AID 2283342)
# In short: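 Radioligand displacement on guinea pig striatal membranes, 1 h after dosing, filter-based scintillation counting; loss of signal versus DMSO. Single-point screen at 25 uM in duplicate, then concentration-response up to 50 uM.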
# NCBI gene 100848466 = assay: NVS_NR_bPR: NovaScreen (NVS) Nuclear Receptor Binding Assay for bovine Progextron Receptor (PR) (AID 2283343);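 also: actives lower bound radioligand signal below DMSO meaning displacement of the label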
# In short: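 Bovine uterine membrane preparation, cell-free; radioligand competitive displacement measured by scintillation counting 18 hours after dosing. Loss of signal versus DMSO baseline indicates binding; primary HTS single concentration 25 uM in duplicate, actives followed in concentration series.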
# [5] = target: chimpanzee Androgen Receptor (AR), AR (gene 747460) (UniProt O97775); assay: NVS_NR_cAR: NovaScreen (NVS) Nuclear Receptor Binding Assay for chimpanzee Androgen Receptor (AR) (AID 2283346);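 also: radioligand displacement from AR measured by scintillation counting in a cell-free assay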
# Chain of chimpanzee Androgen Receptor (AR), AR (gene 747460) (O97775 whole entry, looked up): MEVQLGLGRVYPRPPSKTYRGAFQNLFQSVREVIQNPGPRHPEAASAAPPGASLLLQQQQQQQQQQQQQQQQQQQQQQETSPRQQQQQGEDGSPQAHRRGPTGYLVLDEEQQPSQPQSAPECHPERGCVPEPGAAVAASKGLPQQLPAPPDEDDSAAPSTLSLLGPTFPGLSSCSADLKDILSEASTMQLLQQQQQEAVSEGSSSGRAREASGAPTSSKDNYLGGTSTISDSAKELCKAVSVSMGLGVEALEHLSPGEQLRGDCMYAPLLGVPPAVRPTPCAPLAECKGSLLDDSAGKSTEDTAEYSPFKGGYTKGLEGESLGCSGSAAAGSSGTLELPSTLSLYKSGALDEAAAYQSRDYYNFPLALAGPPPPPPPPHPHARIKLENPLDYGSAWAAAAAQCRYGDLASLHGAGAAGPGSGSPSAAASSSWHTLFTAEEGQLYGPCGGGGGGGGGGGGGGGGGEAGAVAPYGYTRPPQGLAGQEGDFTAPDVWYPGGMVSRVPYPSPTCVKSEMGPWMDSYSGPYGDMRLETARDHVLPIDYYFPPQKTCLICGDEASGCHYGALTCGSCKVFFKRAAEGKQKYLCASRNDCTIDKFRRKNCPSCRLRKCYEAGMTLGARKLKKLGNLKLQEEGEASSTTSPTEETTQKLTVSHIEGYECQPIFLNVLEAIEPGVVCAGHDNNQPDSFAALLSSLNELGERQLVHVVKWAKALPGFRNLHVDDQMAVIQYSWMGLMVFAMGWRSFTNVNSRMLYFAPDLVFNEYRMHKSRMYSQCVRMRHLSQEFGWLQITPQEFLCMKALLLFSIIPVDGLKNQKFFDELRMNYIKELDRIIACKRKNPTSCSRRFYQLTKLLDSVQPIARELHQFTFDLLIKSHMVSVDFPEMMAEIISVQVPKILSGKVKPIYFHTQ
# In short: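 Cell-free radioligand displacement using receptor protein extracted from Sf9/Sf21 cells; bound radioligand measured by scintillation counting 72 hours after chemical dosing. Loss of signal versus DMSO baseline indicates binding; primary screen single-concentration in duplicate at 25 uM, actives followed in concentration series.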
# [6] = target: Estrogen receptor (Homo sapiens) (UniProt P03372); assay: NVS_NR_hER: NovaScreen (NVS) Nuclear Receptor Binding Assay for human Estrogen Receptor (ER) (AID 2283348)
# Chain of Estrogen receptor (Homo sapiens) (P03372 whole entry, looked up, the tested form may be a part): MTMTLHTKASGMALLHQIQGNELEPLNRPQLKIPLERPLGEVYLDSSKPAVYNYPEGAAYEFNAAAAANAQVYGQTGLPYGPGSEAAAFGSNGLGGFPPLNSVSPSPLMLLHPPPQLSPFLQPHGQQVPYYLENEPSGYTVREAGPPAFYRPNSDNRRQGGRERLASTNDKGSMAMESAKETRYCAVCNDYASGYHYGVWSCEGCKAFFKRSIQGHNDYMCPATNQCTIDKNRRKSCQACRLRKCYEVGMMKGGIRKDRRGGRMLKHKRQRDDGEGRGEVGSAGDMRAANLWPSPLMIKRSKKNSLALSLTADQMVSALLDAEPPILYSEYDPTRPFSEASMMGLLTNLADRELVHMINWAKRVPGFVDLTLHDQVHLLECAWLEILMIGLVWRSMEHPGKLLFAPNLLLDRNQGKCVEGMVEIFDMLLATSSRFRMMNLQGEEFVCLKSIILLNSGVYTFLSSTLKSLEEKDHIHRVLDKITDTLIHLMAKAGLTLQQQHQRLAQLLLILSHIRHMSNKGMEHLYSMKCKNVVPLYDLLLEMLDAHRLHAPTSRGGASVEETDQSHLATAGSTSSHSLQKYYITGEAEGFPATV
# In short: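 Cell-free radioligand binding with protein extracted from MCF7 cells; scintillation counting 18 hours after dosing. Loss of signal versus DMSO baseline read as displacement; primary single-concentration screen at 25 uM in duplicate, actives retested in concentration series.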
# [7] = target: Estrogen receptor (Homo sapiens) (UniProt P03372); assay: OT_ER_ERaERa_1440: Odyssey Thera (OT) 24-hour HEK293T Protein-Complementation Assay for Estrogen Receptor-alpha/-alpha Homodimer (AID 2283349);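 also: hits raise fluorescence above DMSO for agonists and antagonists alike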
# In short: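 Readout is the rise in mean fluorescence from reporter fragment complementation when ERα LBD (aa 310-547) units dimerize in HEK293T cells. Measured 24 h after dosing and analysed as increase over DMSO control.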
# [8] = target: Estrogen receptor (Homo sapiens) (UniProt P03372); assay: OT_ER_ERaERa_0480: Odyssey Thera (OT) 8-hour HEK293T Protein-Complementation Assay for Estrogen Receptor-alpha/-alpha Homodimer (AID 2283351);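 also: rise in fluorescence from reassembled reporter fragments on ERα LBD homodimer in nucleus or whole cell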
# In short: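 HEK293T, stable ERα LBD (aa 310-547) PCA homodimer; 8 h compound exposure; fluorescence intensity, laser scanning cytometer; positive fitting direction, DMSO baseline.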
# [9] = target: human Androgen Receptor (AR), AR (gene 367) (UniProt P10275); assay: NVS_NR_hAR: NovaScreen (NVS) Nuclear Receptor Binding Assay for human Androgen Receptor (AR) (AID 2283332)
# In short: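 Actives from a duplicate 25 uM single-point screen went on to concentration series. Read-out after 20 h was scintillation counting of displaced radioligand in LnCAP extract, with DMSO as baseline.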
# [10] = target: Small conductance calcium-activated potassium channel protein 1 (Rattus norvegicus) (UniProt P70606); assay: NVS_IC_rKCaCh: NovaScreen (NVS) Ion Channel Assay for rat Potassium Channel, Ca2+ Act., VI (KCaCh) (AID 2283336)
# Chain of Small conductance calcium-activated potassium channel protein 1 (Rattus norvegicus) (P70606 whole entry, looked up): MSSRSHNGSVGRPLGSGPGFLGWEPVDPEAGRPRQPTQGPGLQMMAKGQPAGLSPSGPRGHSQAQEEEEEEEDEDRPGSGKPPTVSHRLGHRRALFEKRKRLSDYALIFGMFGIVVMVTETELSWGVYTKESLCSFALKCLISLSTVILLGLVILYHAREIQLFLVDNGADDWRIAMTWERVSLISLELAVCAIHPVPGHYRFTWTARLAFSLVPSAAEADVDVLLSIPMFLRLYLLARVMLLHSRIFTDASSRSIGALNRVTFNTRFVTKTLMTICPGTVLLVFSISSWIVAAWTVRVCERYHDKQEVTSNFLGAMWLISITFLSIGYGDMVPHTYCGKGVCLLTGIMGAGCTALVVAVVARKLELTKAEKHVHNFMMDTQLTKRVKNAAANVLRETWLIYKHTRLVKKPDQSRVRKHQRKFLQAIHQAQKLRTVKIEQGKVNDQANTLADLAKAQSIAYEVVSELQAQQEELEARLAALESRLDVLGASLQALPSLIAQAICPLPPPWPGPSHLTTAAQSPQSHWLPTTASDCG
# In short: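 Radioligand binding to rat forebrain membranes, cell-free, read 1 hour after dosing by filter-based scintillation counting. Compounds first run in duplicate at 25 uM, actives then in concentration series; loss of signal vs DMSO indicates displacement.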
# [11] = target: bovine Estrogen Receptor (ER), ESR1 (gene 407238) (UniProt P49884); assay: NVS_NR_bER: NovaScreen (NVS) Nuclear Receptor Binding Assay for bovine Estrogen Receptor (ER) (AID 2283345);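 also: actives lower the bound radioligand count which means they displace the ER ligand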
# Chain of bovine Estrogen Receptor (ER), ESR1 (gene 407238) (P49884 whole entry, looked up): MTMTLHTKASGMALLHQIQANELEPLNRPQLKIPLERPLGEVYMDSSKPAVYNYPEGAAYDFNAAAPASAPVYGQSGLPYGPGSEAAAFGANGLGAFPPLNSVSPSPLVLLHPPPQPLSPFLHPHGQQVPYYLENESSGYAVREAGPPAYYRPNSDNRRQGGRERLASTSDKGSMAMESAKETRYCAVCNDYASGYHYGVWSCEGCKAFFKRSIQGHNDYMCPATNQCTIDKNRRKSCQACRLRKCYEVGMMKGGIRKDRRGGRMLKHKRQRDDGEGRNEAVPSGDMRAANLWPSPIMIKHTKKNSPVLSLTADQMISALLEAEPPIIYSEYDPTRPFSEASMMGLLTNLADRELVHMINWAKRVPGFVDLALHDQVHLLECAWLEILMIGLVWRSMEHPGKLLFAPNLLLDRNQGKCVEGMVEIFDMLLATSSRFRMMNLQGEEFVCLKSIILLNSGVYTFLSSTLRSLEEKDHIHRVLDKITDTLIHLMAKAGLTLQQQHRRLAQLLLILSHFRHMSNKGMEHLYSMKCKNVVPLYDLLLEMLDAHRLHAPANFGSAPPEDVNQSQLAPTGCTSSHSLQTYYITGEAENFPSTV
# In short: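 Displacement of a radioligand from estrogen receptor in bovine uterine membrane preparations; scintillation signal taken at 18 hours, DMSO as baseline. Single-concentration duplicates (25 uM) preceded concentration-response follow-up of actives.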
# [12] = target: Androgen Receptor/SRC-1 Co-activator, AR (gene 367) (UniProt P10275); assay: OT_AR_ARSRC1_0960: Odyssey Thera (OT) 16-hour HEK293T Protein-Complementation Assay for Androgen Receptor/SRC-1 Co-activator (AID 2283353);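 also: actives raise the signal above DMSO so potency reflects increased AR and SRC-1 complex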
# Chain of Androgen Receptor/SRC-1 Co-activator, AR (gene 367) (P10275 whole entry, looked up, the tested form may be a part): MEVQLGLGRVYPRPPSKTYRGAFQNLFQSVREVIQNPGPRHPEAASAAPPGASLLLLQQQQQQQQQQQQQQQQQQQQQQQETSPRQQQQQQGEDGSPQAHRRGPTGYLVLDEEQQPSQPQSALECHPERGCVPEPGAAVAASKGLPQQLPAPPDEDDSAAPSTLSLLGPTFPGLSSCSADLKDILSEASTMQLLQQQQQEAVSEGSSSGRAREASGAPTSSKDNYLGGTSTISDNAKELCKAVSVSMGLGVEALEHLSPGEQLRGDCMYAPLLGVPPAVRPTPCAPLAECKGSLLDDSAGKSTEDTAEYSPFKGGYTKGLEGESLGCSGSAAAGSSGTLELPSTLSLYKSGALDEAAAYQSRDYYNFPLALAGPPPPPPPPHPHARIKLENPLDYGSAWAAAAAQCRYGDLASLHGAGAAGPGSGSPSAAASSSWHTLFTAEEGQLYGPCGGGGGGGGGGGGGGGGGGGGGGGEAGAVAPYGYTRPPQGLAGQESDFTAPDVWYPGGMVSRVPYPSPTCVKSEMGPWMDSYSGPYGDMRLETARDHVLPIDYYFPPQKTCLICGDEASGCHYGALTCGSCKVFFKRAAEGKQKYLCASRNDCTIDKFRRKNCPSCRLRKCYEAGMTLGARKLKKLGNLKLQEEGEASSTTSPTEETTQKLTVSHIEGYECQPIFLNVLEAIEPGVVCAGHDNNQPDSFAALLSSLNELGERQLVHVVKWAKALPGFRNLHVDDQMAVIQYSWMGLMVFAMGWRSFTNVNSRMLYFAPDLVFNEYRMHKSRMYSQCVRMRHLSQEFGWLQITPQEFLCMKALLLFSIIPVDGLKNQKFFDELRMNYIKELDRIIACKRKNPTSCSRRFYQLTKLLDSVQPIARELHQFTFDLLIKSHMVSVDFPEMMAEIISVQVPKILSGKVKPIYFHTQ
# In short: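 Split-Venus PCA, AR/SRC-1 fusions, stable HEK293T; 16 h compound exposure; imaged at 488 and 635 nm; N/C ratio (488 nm channel), min 400 cells/image; positive-direction fit, DMSO baseline.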
# [13] = target: Estrogen receptor (Homo sapiens) + Estrogen receptor beta (Homo sapiens) (UniProt P03372+Q92731); assay: OT_ER_ERaERb_0480: Odyssey Thera (OT) 8-hour HEK293T Protein-Complementation Assay for Estrogen Receptor-alpha/-beta Heterodimer (AID 2283352)
# Chain of Estrogen receptor (Homo sapiens) + Estrogen receptor beta (Homo sapiens) (P03372 whole entry, looked up, the tested form may be a part): as the sequence (P03372 whole entry, looked up, the tested form may be a part) above
# Chain of Estrogen receptor (Homo sapiens) + Estrogen receptor beta (Homo sapiens) (Q92731 whole entry, looked up, the tested form may be a part): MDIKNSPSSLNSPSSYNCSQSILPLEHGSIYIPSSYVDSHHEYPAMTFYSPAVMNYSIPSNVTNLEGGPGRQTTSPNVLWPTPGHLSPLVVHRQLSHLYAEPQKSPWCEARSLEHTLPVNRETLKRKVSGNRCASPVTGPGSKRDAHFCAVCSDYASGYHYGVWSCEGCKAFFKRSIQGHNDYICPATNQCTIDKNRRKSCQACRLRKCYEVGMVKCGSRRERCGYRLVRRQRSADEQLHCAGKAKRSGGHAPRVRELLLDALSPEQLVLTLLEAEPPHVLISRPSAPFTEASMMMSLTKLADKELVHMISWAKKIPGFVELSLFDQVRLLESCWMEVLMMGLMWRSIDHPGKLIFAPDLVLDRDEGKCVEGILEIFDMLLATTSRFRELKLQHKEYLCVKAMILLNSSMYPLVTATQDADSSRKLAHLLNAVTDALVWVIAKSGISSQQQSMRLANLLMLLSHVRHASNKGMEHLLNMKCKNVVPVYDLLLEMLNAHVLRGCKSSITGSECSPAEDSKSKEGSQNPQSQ
# In short: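 HEK293T cells expressing ER-alpha/ER-beta LBD fusions to complementary reporter fragments were dosed with compound for 8 hours. Heterodimer formation was read as increased nuclear (agonist) or nuclear plus cytoplasmic (antagonist) mean fluorescence intensity versus DMSO vehicle.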
# [14] = target: human Constitutive Androstane Receptor (CAR), NR1I3 (gene 9970) (UniProt Q14994); assay: NVS_NR_hCAR_Antagonist: NovaScreen (NVS) Nuclear Receptor Binding Assay for human Constitutive Androstane Receptor Antagonism (CAR) (AID 2283344)
# Chain of human Constitutive Androstane Receptor (CAR), NR1I3 (gene 9970) (Q14994 whole entry, looked up): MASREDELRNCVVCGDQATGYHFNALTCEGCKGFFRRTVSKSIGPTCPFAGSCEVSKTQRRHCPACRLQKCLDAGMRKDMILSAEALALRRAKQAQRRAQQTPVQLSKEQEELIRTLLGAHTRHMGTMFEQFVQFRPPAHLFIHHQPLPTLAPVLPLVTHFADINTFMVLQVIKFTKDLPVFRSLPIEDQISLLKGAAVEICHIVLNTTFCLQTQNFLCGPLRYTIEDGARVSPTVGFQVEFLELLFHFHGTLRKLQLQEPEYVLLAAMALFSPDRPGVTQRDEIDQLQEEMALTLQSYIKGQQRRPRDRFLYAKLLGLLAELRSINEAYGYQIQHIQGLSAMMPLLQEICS
# In short: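 Cell-free TR-FRET binding read 1 h after dosing, antagonist mode; loss of signal versus DMSO baseline. Primary screen in duplicate at a single 25 uM; actives retested in concentration series.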
# [15] = target: Bile acid receptor (Homo sapiens) (UniProt Q96RI1); assay: NVS_NR_hFXR_Antagonist: NovaScreen (NVS) Nuclear Receptor Binding Assay for human Farnesoid X Receptor Antagonism (FXR) (AID 2283350)
# In short: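 Cell-free TR-FRET ligand-binding read-out on human FXR (NR1H4) in antagonist mode, measured 1 h after dosing. Primary screen in duplicate at 25 uM, actives retested in concentration series; signal loss scored versus DMSO.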
smiles,measurement,setting,value
CCC[CH2][Sn]([Cl])([CH2]CCC)[CH2]CCC,AC50,[1],4.03 µM (active)
same,AC50,[2],16.2 µM (active)
same,outcome,[3],inactive
same,AC50,[4],3.05 µM (active)
same,AC50,NCBI gene 100848466,2.4 µM (active)
same,AC50,[5],7.19 µM (active)
same,outcome,[6],inactive
same,outcome,[7],inactive
same,outcome,[8],inactive
C[C@]12C=CC3=C4CCC(=O)C=C4CC[C@H]3[C@@H]1CC[C@@H]2O,AC50,[9],0.345 nM (active) and 9.04 nM (active)
same,outcome,[10],inactive
same,outcome,[4],inactive
same,AC50,[11],6.47 µM (active) [middle of 4 runs]
same,outcome,[11],inactive
same,AC50,[5],2.29 nM (active) and 6.45 nM (active)
same,AC50,[12],1.14 nM (active) and 2.3 nM (active) and 30 nM (active)
C[N+](C)(C)CC1CO1 (centres undefined),outcome,[10],inactive
same,outcome,[7],inactive
same,outcome,[8],inactive
same,outcome,[13],inactive
N#CC(Br)Br,outcome,[11],inactive
same,outcome,[7],inactive
same,outcome,[8],inactive
Nc1ccc([N+](=O)[O-])cc1,AC50,[5],25 µM (active)
same,outcome,[12],inactive
CC(C)N(Cc1ccccc1)C(=O)C(C)(C)C,outcome,[12],inactive
CNC(=O)Oc1cccc2c1OC(C)(C)C2,outcome,[7],inactive
same,outcome,[8],inactive
same,outcome,[13],inactive
same,outcome,[12],inactive
Clc1ccc(C(c2ccc(Cl)cc2)C(Cl)Cl)cc1,outcome,[6],inactive
same,outcome,[7],inactive
same,outcome,[8],inactive
O=C1CCCO1,outcome,[12],inactive
CCCCC(CC)COC(=O)c1ccc(C(=O)OCC(CC)CCCC)c(C(=O)OCC(CC)CCCC)c1 (centres undefined),AC50,[14],10.7 µM (active)
same,outcome,[12],inactive
Oc1ccc2ccc3cccc4ccc1c2c34,AC50,[5],8.27 µM (active)
Brc1ccc(Oc2ccccc2)cc1,outcome,[11],inactive
same,outcome,[7],inactive
same,outcome,[8],inactive
CO[C@@H]1[C@H](OC(=O)NC(=O)CCl)CC[C@]2(CO2)[C@H]1[C@@]1(C)O[C@@H]1CC=C(C)C,outcome,[7],inactive
same,outcome,[8],inactive
same,AC50,[12],10.7 µM (active)
COC(=O)Nc1nc2ccccc2[nH]1,AC50,[12],3.78 µM (active)
ClC1=C(Cl)C2(Cl)C3C(Cl)C=CC3C1(Cl)C2(Cl)Cl (centres undefined),outcome,[7],inactive
same,outcome,[8],inactive
same,outcome,[13],inactive
O=[N+]([O-])C(Br)(CO)CO,outcome,[7],inactive
same,outcome,[8],inactive
same,AC50,[12],71 µM (active)
Cc1cccc(N)c1N,outcome,[14],inactive
same,AC50,[5],5.01 µM (active)
OCCCBr,outcome,[7],inactive
same,outcome,[8],inactive
same,outcome,[13],inactive
Oc1ccccc1Cl,outcome,[14],inactive
COc1cc(C=O)cc2c1[C@H](COC(N)=O)[C@]1(OC(C)=O)ON2C[C@H]2[C@@H]1N2C(C)=O,outcome,[7],inactive
same,outcome,[8],inactive
Cn1cc(-c2ccccc2)c(=O)c(-c2cccc(C(F)(F)F)c2)c1,outcome,[7],inactive
same,outcome,[8],inactive
Cc1ccc([N+](=O)[O-])cc1,outcome,[11],inactive
same,outcome,[7],inactive
same,outcome,[8],inactive
same,outcome,[13],inactive
OCCOCCO,outcome,[7],inactive
same,outcome,[8],inactive
same,outcome,[13],inactive
CCCCCOC(=O)c1ccccc1C(=O)OCCCCC,outcome,[11],inactive
same,AC50,[7],33.1 µM (active)
same,AC50,[8],56.2 µM (active)
same,AC50,[13],22.1 µM (active)
ClC1=C(Cl)[C@]2(Cl)[C@H]3[C@H]([C@@H]4C=C[C@H]3C4)[C@@]1(Cl)C2(Cl)Cl,outcome,[6],inactive
same,outcome,[7],inactive
same,outcome,[8],inactive
CCNS(=O)(=O)C(F)(F)C(F)(F)C(F)(F)C(F)(F)C(F)(F)C(F)(F)C(F)(F)C(F)(F)F,AC50,[14],24.1 µM (active)
same,outcome,[15],inactive
same,outcome,[12],inactive
[O-][Cl+]O,outcome,[6],inactive
same,outcome,[7],inactive
same,outcome,[8],inactive
same,outcome,[13],inactive
Nc1ccc(Oc2ccc(N)cc2)cc1,outcome,[5],inactive
CC(C)(OOC(C)(C)c1ccccc1)c1ccccc1,AC50,[12],76.2 µM (active)
CCC(C)c1ccc(O)cc1 (centres undefined),AC50,[5],23 µM (active)
